Results filed as inconclusive are left out. A call without a number means that no potency is given here. Active and inactive are the calls of the source. Calls come from the whole dose curve; as a rule, active = well fitted cell-killing curve with a large enough effect; inconclusive = small, poorly fitted or top-dose-only effect; inactive = flat fitted curve, though single readings scatter.

The source of these data is PubChem BioAssay (NCATS).
Potency is the fitted concentration of half-maximal effect.

This test in a line: Cell Viability - LYMP2-018 (AID 985).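 Note: compound exposure lasted 24 hr at 37 °C; nearly all actives have a fitted effect of over 50% in size.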 To be noted: LYMP2-018 lymphoblastoid cells, viability (qHTS); series mostly up to 92.2 µM. The text has this:
NIH Chemical Genomics Center [NCGC]
NIH Molecular Libraries Screening Centers Network [MLSCN]
National Institutes of Environmental Health Sciences [NIEHS]
National Toxicology Program [NTP]
We have developed a 1536-well cell-based assay for quantitative high throughput screening (qHTS) against a number of cell lines to determine in vitro cytotoxicity of small molecules. This particular assay uses a human lymphoblastoid cell line (LYMP2-018) purchased from Coriell Institute for Medical Research.
NCGC Assay Protocol Summary:
The CellTiter-Glo luminescent cell viability assay (Promega) is a homogeneous method to measure the number of viable cells in culture. The end point readout of this assay is based on quantitation of intracellular ATP, an indicator of metabolic activity, using the luciferase reaction. Luciferase catalyzes the oxidation of beetle Luciferin to oxyluciferin and light in the presence of ATP. The luminescent signal is proportional to amount of ATP present.
Using the CellTiter-Glo luminescent cell viability assay, the amount of cellular ATP was measured in the lymphoblastoid cell line with complete culture medium following compound treatment for 24 hours. The assay was performed in opaque white Kalypsys 1536-well plates. In the screen, tetraoctylammonium bromide was used as positive control. Library compounds were measured for their ability to cause acute toxicity in the cell line, as reflected by a decrease in intracellular ATP levels, in a concentration-dependent manner. […] AC50 values were determined from concentration-response data modeled with the standard Hill equation.
qHTS protocol for CellTiter Glo lymphoblastoid cellular assay
[Step] [Parameter] [Value] [Description]
1. Reagent; 5 uL; 2500 lymphoblastoid cells/well
2. Time; 5 hr; 37 C incubation
4. Controls; 23 nL; Tetraoctylammonium bromide 6.4pM to 92 uM
5. Time; 24 hr; 37 C incubation
6. Reagent; 5 uL; CellTiter Glo reagent
7. Time; 30 min; Room Temperature
8. Detection; Luminescence; Viewlux plate reader
Keywords: cell viability, cytotoxicity, lymphoblastoid cell line, luminescence, NTPHTS, NTPHTS_NCGC, NIEHS, DSSTox, MLSMR, MLSCN, NIH Roadmap, qHTS, NCGC
Background: In qHTS, concentration-response curves come from the screen itself.
As for `O=[N+]([O-])c1c2ccccc2cc2ccccc12`, the Potency entry is “inactive”.

As to `C1CCC(NC2CCCCC2)CC1`, the Potency entry was “inactive”.

For `CCOCCOC(C)=O`, the Potency entry was “inactive”.

For the compound `COc1ccc(C(c2ccc(OC)cc2)C(Cl)(Cl)Cl)cc1`, the Potency entry was “inactive”.

For `O=C(O)COc1ccccc1`, the Potency entry was “inactive”.

In the case of `CCCCCCCCc1ccc(O)cc1`, the Potency result is “inactive”.

`Nc1ccc([N+](=O)[O-])cc1`: the Potency result is “inactive”.

Regarding `OCCCBr`, the Potency entry is “inactive”.

For `CC(C)(O)C(=O)Nc1ccc([N+](=O)[O-])c(C(F)(F)F)c1`, the Potency result was “inactive”.

For the compound `Nc1ccc(Cl)cc1N`, the Potency entry was “inactive”.

As for `C=CC(=O)NCNC(=O)C=C`, the Potency entry is “inactive”.

As for `O=C(O)C(Cl)Cl`, the Potency result was “inactive”.

As to `COC(C)(C)CCCC(C)C/C=C/C(C)=C/C(=O)OC(C)C` (stereo unspecified), the Potency entry is “inactive”.

Regarding `CCCCC(CC)COC(=O)c1ccccc1C(=O)OCC(CC)CCCC` (stereo unspecified), the Potency entry is “inactive”.

On to `CN(C)NC(=O)CCC(=O)O`, for which the Potency entry is “inactive”.

Turning to `O=S(=O)(c1ccc(Cl)cc1)c1ccc(Cl)cc1`, the Potency entry is “inactive”.

With `CC(=O)[O][Hg][c]1ccccc1`, the Potency is 0.631 µM (active).

In the case of `CCOP(=O)(NC(C)C)Oc1ccc(SC)c(C)c1` (stereo unspecified), the Potency entry was “inactive”.

For the compound `c1cc2ccc3cccc4ccc(c1)c2c34`, the Potency result is “inactive”.

As to `CCCCOC(=O)c1ccccc1C(=O)OCc1ccccc1`, the Potency entry was “inactive”.

For the compound `CN(C)[C@@H]1C(=O)C(C(N)=O)=C(O)[C@@]2(O)C(=O)C3=C(O)c4c(O)cccc4[C@@](C)(O)[C@H]3[C@H](O)[C@@H]12`, the Potency result is “inactive”.

Turning to `Cc1cc(O)ccc1Cl`, the Potency result was “inactive”.

Consider `O=[N+]([O-])c1c(Cl)c(Cl)cc(Cl)c1Cl`, for which the Potency entry is “inactive”.

Turning to `Nc1ccc(Cl)cc1`, the Potency entry was “inactive”.

For `O=[N+]([O-])c1cc([N+](=O)[O-])c2ccccc2c1`, the Potency entry was “inactive”.

In the case of `Nc1ccc(Sc2ccc(N)cc2)cc1`, the Potency result was “inactive”.
